In PubChem BioAssay (Tox21) one finds Potency, activity, negative = inhibition and activity change, negative = inhibition data, which are given here for 48 compounds.

Values without a mark were called inactive. Inconclusive results are not listed. Activity calls are given as the source filed them. Calls come from the whole dose curve.

In experiment [1] the target is Acetylcholinesterase (Homo sapiens) (UniProt P22303). Kind of experiment: Acetylcholinesterase (AChE) small molecule antagonists: colormetric cell-based qHTS assay (AID 1347395). Note: nearly all actives have a fitted effect of over 30% in size. The note with it: SH-SY5Y cells AChE activity, colorimetric (Ellman); series mostly up to 115 µM. A digest of the protocol:
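Cells (SH-SY5Y, 2,000 per well) are seeded and left overnight at 37 C. Compound is added for 30 min, then DTNB and acetylthiocholine for a further 90 min at 37 C before absorbance-based thiocholine detection.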

Experiment [2] has the same target. Kind of experiment: Acetylcholinesterase (AChE) small molecule antagonists: enzyme-based qHTS assay (AID 1347397). Note: nearly all actives have a fitted effect of over 55% in size. The note with it: Potency: AChE enzyme activity inhibition; outcome: AChE enzyme activity inhibition; series mostly up to 115 µM. A digest of the protocol:
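Recombinant human AChE, dispensed at 50 mU/mL, was preincubated with Tox21 10K compounds or DMSO vehicle for 30 min at room temperature. DTNB plus acetylthiocholine was then added, and thiocholine was measured colorimetrically after a further 10 min.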

The target is the same in experiment [3]. Briefly: Acetylcholinesterase (AChE) small molecule antagonists: fluorescence cell-based qHTS assay (AID 1347398). Note: nearly all actives have a fitted effect of over 50% in size. Conditions: SH-SY5Y cells; Potency: AChE activity; outcome: AChE activity; series mostly up to 115 µM. In short, it runs like this: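 Human SH-SY5Y cells were plated overnight at 37 C, exposed to compound for 30 min at 37 C, 5% CO2, then given acetylthiocholine plus Thiolite Green for 40 min at room temperature; thiocholine fluorescence (Ex/Em 490/520 nm) reports endogenous AChE activity.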

Experiment [4] has the same target. Briefly: Acetylcholinesterase (AChE) small molecule antagonists: enzyme-based qHTS assay with human liver microsomes (AID 1347399). Note: nearly all actives have a fitted effect of over 60% in size. The note with it: Potency: qHTS inhibition; outcome: qHTS inhibition; series mostly up to 115 µM. A digest of the protocol: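 Recombinant human AChE (50 mU/mL in the enzyme mix) and human liver microsomes (0.25 mg/mL final) were preincubated with compound and NADPH (0.25 mg/mL final) for 30 min at 37 C. Acetylthiocholine/DTNB was then added; thiocholine was read colorimetrically after 10 min at room temperature.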
(qHTS replaces the single test concentration by a dilution series.)
% is set by controls: 0 for no effect and ±100 for the full control effect; potency is the fitted concentration of half-maximal effect.

Sequence of Acetylcholinesterase (Homo sapiens) (P22303 whole entry, looked up): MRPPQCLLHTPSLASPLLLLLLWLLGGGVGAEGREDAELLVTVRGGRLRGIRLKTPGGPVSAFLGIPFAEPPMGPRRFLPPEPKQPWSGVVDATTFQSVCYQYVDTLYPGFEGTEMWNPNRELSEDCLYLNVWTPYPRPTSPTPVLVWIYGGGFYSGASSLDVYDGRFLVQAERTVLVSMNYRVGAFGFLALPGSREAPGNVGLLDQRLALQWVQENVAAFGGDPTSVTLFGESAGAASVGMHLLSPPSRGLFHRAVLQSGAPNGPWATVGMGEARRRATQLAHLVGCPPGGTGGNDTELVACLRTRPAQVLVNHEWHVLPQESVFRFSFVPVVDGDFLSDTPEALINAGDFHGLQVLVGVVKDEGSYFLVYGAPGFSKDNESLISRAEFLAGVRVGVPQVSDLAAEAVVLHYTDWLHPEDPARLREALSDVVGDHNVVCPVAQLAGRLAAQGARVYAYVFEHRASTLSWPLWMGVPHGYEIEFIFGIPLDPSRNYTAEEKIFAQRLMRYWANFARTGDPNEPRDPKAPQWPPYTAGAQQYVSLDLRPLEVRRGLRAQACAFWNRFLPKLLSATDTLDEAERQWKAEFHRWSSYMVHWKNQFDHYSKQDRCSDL

`CC(=O)C(C)O` (configuration not stated): the Potency entry in experiment [1], in experiment [2], in experiment [3] and in experiment [4] was “inactive” throughout.

For `N[C@@H](CCC(=O)O)C(=O)O`, the Potency result in experiment [1], in experiment [2], in experiment [3] and in experiment [4] was “inactive” each time.

With `CO/N=C(/C(=O)N[C@@H]1C(=O)N2C(C(=O)O)=C(Cn3nnc(C)n3)CS[C@H]12)c1csc(N)n1`, the Potency result in experiment [1], in experiment [2], in experiment [3] and in experiment [4] was “inactive” throughout.

`CC(C)n1nc(-c2cc3cc(O)ccc3[nH]2)c2c(N)ncnc21`: the Potency result in experiment [1], in experiment [2], in experiment [3] and in experiment [4] was “inactive” throughout.

As to `O=C(Nc1ccc(C(=O)O)c(O)c1)c1ccccc1`, the Potency entry in experiment [1], in experiment [2], in experiment [3] and in experiment [4] was “inactive” each time.

As to `COC(=O)/C=C/c1ccccc1`, the Potency entry in experiment [1], in experiment [2], in experiment [3] and in experiment [4] was “inactive” in each case.

Take `Cc1cc(Nc2ccc(O)cc2)ccc1N`: the Potency entry in experiment [1], in experiment [2], in experiment [3] and in experiment [4] was “inactive” each time.

Take `CCCCCNCCCCC`: the Potency result in experiment [1], in experiment [2], in experiment [3] and in experiment [4] was “inactive” each time.

Take `CCCCCC/C=C/C(=O)OC`: the Potency entry in experiment [1], in experiment [2], in experiment [3] and in experiment [4] was “inactive” throughout.

Regarding `O=C(O)C(Cc1cc(I)c(O)c(I)c1)c1ccccc1` (configuration not stated), the Potency result in experiment [1], in experiment [2], in experiment [3] and in experiment [4] was “inactive” each time.

On to `O=C(OCC1CO1)C1CCCCC1C(=O)OCC1CO1` (configuration not stated), for which the Potency entry in experiment [1], in experiment [2], in experiment [3] and in experiment [4] was “inactive” each time.

Consider `Cc1sccc1Br`, for which the Potency result in experiment [1], in experiment [2], in experiment [3] and in experiment [4] was “inactive” each time.

Take `CCCCCCc1ccc(-c2ccc(C#N)cc2)cc1`: the Potency entry in experiment [1], in experiment [2], in experiment [3] and in experiment [4] was “inactive” each time.

Consider `NS(=O)(=O)c1cc2c(cc1Cl)NC(C1CC3C=CC1C3)NS2(=O)=O` (configuration not stated), for which the Potency entry in experiment [1], in experiment [2], in experiment [3] and in experiment [4] was “inactive” each time.

Consider `NC(=O)c1ccc([N+](=O)[O-])cc1Cl`, for which the Potency entry in experiment [1], in experiment [2], in experiment [3] and in experiment [4] was “inactive” each time.

For the compound `Cc1ccc(S(=O)(=O)NC(=O)NC2CCCC2)cc1`, the Potency entry in experiment [1], in experiment [2], in experiment [3] and in experiment [4] was “inactive” in each case.

Turning to `CN(C)CCN(Cc1ccsc1)c1ccccn1`, the Potency result in experiment [1], in experiment [2], in experiment [3] and in experiment [4] was “inactive” each time.

Take `CC1=C2[C@@H]([C@H](C)CC[C@H]2/C=C(\C)C(=O)O)[C@H](O)C1`: the Potency entry in experiment [1], in experiment [2], in experiment [3] and in experiment [4] was “inactive” in each case.

On to `C=C(C)[C@@H]1CC=C(C)C(=O)C1`, for which the Potency result in experiment [1], in experiment [2], in experiment [3] and in experiment [4] was “inactive” each time.

For the compound `CCCCC(CC)CO` (configuration not stated), the Potency entry in experiment [1], in experiment [2], in experiment [3] and in experiment [4] was “inactive” throughout.

Regarding `O=C(Nc1cccc(C(F)(F)F)c1)c1cc(Br)cc(Br)c1O`, the Potency result in experiment [1], in experiment [2], in experiment [3] and in experiment [4] was “inactive” each time.

Take `Cc1ncc[nH]1`: the Potency entry in experiment [1], in experiment [2], in experiment [3] and in experiment [4] was “inactive” each time.

As to `O=c1n(CCO)c(=O)n(CCO)c(=O)n1CCO`, the Potency result in experiment [1], in experiment [2], in experiment [3] and in experiment [4] was “inactive” in each case.

In the case of `Clc1ccccn1`, the Potency entry in experiment [1], in experiment [2], in experiment [3] and in experiment [4] was “inactive” each time.

`COC(C)(C)CCCC(C)CC=O` (configuration not stated): the Potency entry in experiment [1], in experiment [2], in experiment [3] and in experiment [4] was “inactive” throughout.

For the compound `O=C1NCCN1CCO`, the Potency result in experiment [1], in experiment [2], in experiment [3] and in experiment [4] was “inactive” throughout.

For the compound `Cc1cccc(Nc2ccncc2S(=O)(=O)NC(=O)NC(C)C)c1`, the Potency result in experiment [1], in experiment [2], in experiment [3] and in experiment [4] was “inactive” in each case.

With `Cc1cc2nc3ccc(=[N+](C)C)cc-3sc2cc1N`, the Potency in experiment [1] was 1.38 µM (active); in experiment [2] it was 4.9 µM (active); in experiment [3], 2.19 µM (active); in experiment [4] it was 24.5 µM (active).

On to `CC(=O)OC/C=C(\C)CCC=C(C)C`, for which the Potency entry in experiment [1], in experiment [2], in experiment [3] and in experiment [4] was “inactive” in each case.

In the case of `CCCCCCCC/C=C\CCCCCCCCN`, the Potency result in experiment [1], in experiment [2], in experiment [3] and in experiment [4] was “inactive” in each case.

For `CNC1(C)C2CCC(C2)C1(C)C` (configuration not stated), the Potency result in experiment [1], in experiment [2], in experiment [3] and in experiment [4] was “inactive” each time.

As for `O=[N+]([O-])C(CO)(CO)CO`, the Potency entry in experiment [1], in experiment [2], in experiment [3] and in experiment [4] was “inactive” throughout.

As for `Cc1c(Cl)cccc1[N+](=O)[O-]`, the Potency result in experiment [1], in experiment [2], in experiment [3] and in experiment [4] was “inactive” each time.

For the compound `Cc1cc(C(C)(C)C)c(O)c(C(C)(C)C)c1`, the Potency result in experiment [1], in experiment [2], in experiment [3] and in experiment [4] was “inactive” in each case.

`CC(C)(O)c1ccc(CNC(=O)c2cccnc2Oc2ccc3nonc3c2)cc1`: the Potency entry in experiment [1], in experiment [2], in experiment [3] and in experiment [4] was “inactive” each time.

Consider `c1cc[c]([Bi]([c]2ccccc2)[c]2ccccc2)cc1`, for which the Potency result in experiment [1], in experiment [2], in experiment [3] and in experiment [4] was “inactive” in each case.

Take `COC(=O)CCC(=O)OC`: the Potency result in experiment [1], in experiment [2], in experiment [3] and in experiment [4] was “inactive” throughout.

With `CC(C)(C)OC=O`, the Potency entry in experiment [1], in experiment [2], in experiment [3] and in experiment [4] was “inactive” each time.

`CC(C)C(=O)OCc1cccc(OC(=O)[C@@H]2N3C(=O)[C@@H](NC(=O)Cc4ccccc4)[C@H]3SC2(C)C)c1`: the Potency entry in experiment [1], in experiment [2], in experiment [3] and in experiment [4] was “inactive” throughout.

As to `CN1CCCN(C(c2ccccc2)c2ccc(Cl)cc2)CC1` (configuration not stated), the Potency entry in experiment [1], in experiment [2], in experiment [3] and in experiment [4] was “inactive” each time.

Turning to `CC/C=C\CC/C=C/C(OCC)OCC`, the Potency entry in experiment [1], in experiment [2], in experiment [3] and in experiment [4] was “inactive” throughout.

Consider `O=C(/C=C/c1ccc([N+](=O)[O-])cc1)c1ccccc1`, for which the Potency entry in experiment [1], in experiment [2], in experiment [3] and in experiment [4] was “inactive” in each case.

Consider `NCCc1ccn[nH]1`, for which the Potency result in experiment [1], in experiment [2], in experiment [3] and in experiment [4] was “inactive” each time.

Regarding `CO[C@@]1(NC(=O)CSC[C@@H](N)C(=O)O)C(=O)N2C(C(=O)O)=C(CSc3nnnn3C)CS[C@@H]21`, the Potency result in experiment [1], in experiment [2], in experiment [3] and in experiment [4] was “inactive” each time.

As to `N[C@@H](C(=O)N[C@@H]1C(=O)N2C(C(=O)O)=C(Cl)CS[C@H]12)c1ccccc1`, the activity, negative = inhibition in experiment [1] was -0.844% [at 10.5 µM]. The values for the activity change, negative = inhibition in experiment [2], in experiment [3] and in experiment [4] were -0.554% [at 10.5 µM], 7.33% [at 10.5 µM] and -5.46% [at 10.5 µM], respectively.

On to `CCCCC(CC)COC(=O)CC#N` (configuration not stated), for which the Potency entry in experiment [1], in experiment [2], in experiment [3] and in experiment [4] was “inactive” in each case.

In the case of `N#CCCN(CCO)CCO`, the Potency result in experiment [1], in experiment [2], in experiment [3] and in experiment [4] was “inactive” throughout.

As to `CCCCC(CC)COCC1CO1` (configuration not stated), the Potency result in experiment [1], in experiment [2], in experiment [3] and in experiment [4] was “inactive” throughout.
